Measured values as given in PubChem BioAssay (NCATS).
Records with an inconclusive call do not appear. Activity calls are given as the source filed them. Calls follow the shape of the dose curve; as a rule, active = well fitted curve in the direction sought with a large enough effect; inconclusive = small, poorly fitted or top-dose-only effect, or another doubt; inactive = no such curve, though single readings can be large; an effect the other way counts as inactive or inconclusive.

Experiments:
CRL-7250 = normal cell line; test: Cytotoxic Profiling of Annotated Libraries Using Quantitative High-Throughput Screening (AID 1296008); details: Five cell lines viability, CellTiter-Glo ATP luminescence, 48-72 h; max response: hits give low values; also: nearly all actives have a fitted effect of over 60% in size; as to max response: % is scaled to controls: 0 for no effect and ±100 for the full control effect
How it was run: (§1)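 Cells exposed to compounds for 48 or 72 hr at 37 degrees Celsius. Viability read as ATP-coupled luminescence with CellTiter-Glo after 10 min at room temperature.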

HaCat [1] = test: as above; details: Five cell lines viability, CellTiter-Glo ATP luminescence, 48-72 h; max response: hits give low values
How it was run: as §1

KB-3-1 = test: as above; details: Five cell lines viability, CellTiter-Glo ATP luminescence, 48-72 h; max response: hits give low values
How it was run: as §1

NIH3T3 [2] = test: as above; details: Five cell lines viability, CellTiter-Glo ATP luminescence, 48-72 h; max response: hits give low values
How it was run: as §1

NIH3T3 [3] = test: qHTS assay to identify novel small-molecules to repurpose for Merkel cell carcinoma treatment (AID 1296009); details: MCC and control cell lines, CellTiter-Glo viability, 72 h; series mostly up to 44.8 µM; also: nearly all actives have a fitted effect of over 60% in size
How it was run: (§2)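 CellTiter-Glo luminescence after 72 hr compound exposure at 37 degree celsius gave cell viability. Libraries NPC and MIPE were run as 8- and 11-point dose responses; RLUs normalized to DMSO (negative) and no-cell (cytotoxicity) controls.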

C33A = test: Primary qHTS to identify gynecologic anti-cancer compounds using libraries of approved drugs and bioactive compounds (AID 1345084); details: Gynecologic cancer cell panel viability, ATPlite luminescence, 48 h; series mostly up to 57.5 µM; also: nearly all actives have a fitted effect of over 55% in size
How it was run: (§3)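 Luminescence from the ATPlite ATP-monitoring reagent indicates viable cell number; lower signal means cytotoxicity. Cells received compound 16 h after seeding and were exposed for 48 h across five concentrations.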

CAOV3 = test: as above; details: Gynecologic cancer cell panel viability, ATPlite luminescence, 48 h; series mostly up to 57.5 µM
How it was run: as §3

CASKI = test: as above; details: Gynecologic cancer cell panel viability, ATPlite luminescence, 48 h; series mostly up to 57.5 µM
How it was run: as §3

Es-2 = test: as above; details: Gynecologic cancer cell panel viability, ATPlite luminescence, 48 h; series mostly up to 57.5 µM
How it was run: as §3

HeLa = test: as above; details: Gynecologic cancer cell panel viability, ATPlite luminescence, 48 h; series mostly up to 57.5 µM
How it was run: as §3

Hek293T = test: as above; details: Gynecologic cancer cell panel viability, ATPlite luminescence, 48 h, control line for the selectivity index; series mostly up to 57.5 µM
How it was run: as §3

JEG-3 = test: as above; details: Gynecologic cancer cell panel viability, ATPlite luminescence, 48 h; series mostly up to 57.5 µM
How it was run: as §3

OV90 = test: as above; details: Gynecologic cancer cell panel viability, ATPlite luminescence, 48 h; series mostly up to 57.5 µM
How it was run: as §3

HACAT [4] = test: qHTS assay to identify novel small-molecules to repurpose for Merkel cell carcinoma treatment (AID 1296009); details: MCC and control cell lines, CellTiter-Glo viability, 72 h; at 44.8 µM (top of the series) unless noted; also: nearly all actives have a fitted effect of over 60% in size
How it was run: as §2

MCC-26 = test: as above; details: MCC and control cell lines, CellTiter-Glo viability, 72 h
How it was run: as §2

MKL-2 = test: as above; details: MCC and control cell lines, CellTiter-Glo viability, 72 h
How it was run: as §2
Potency is read from the fitted curve at half-maximal effect.

CN(C)S(=O)(=O)c1ccc(NC(=S)N2CCC(C(O)(c3ccccc3)c3ccccc3)CC2)cc1
inactive: outcome (CRL-7250) | max response (HaCat [1]) 3.08% | max response (KB-3-1) -18.9% | outcome (NIH3T3 [2]) | Potency (NIH3T3 [3]) | Potency (C33A) | Potency (CAOV3) | Potency (CASKI) | Potency (Es-2) | Potency (HeLa) | Potency (Hek293T) | Potency (JEG-3) | Potency (OV90)

CO[C@H]1O[C@@H]2O[C@@]3(C)CCC4[C@H](C)CCC([C@H]1C)[C@]42OO3 (stereo not given in full)
inactive: outcome (CRL-7250) | max response (HaCat [1]) -12.1% | outcome (KB-3-1) | outcome (NIH3T3 [2]) | Potency (NIH3T3 [3]) | Potency (C33A) | Potency (CAOV3) | Potency (CASKI) | Potency (Es-2) | Potency (HeLa) | Potency (Hek293T) | Potency (JEG-3) | Potency (OV90)

CC(C)(C)Sc1c(CC(C)(C)C(=O)O)n(Cc2ccc(Cl)cc2)c2ccc(OCc3ccc4ccccc4n3)cc12
inactive: max response (CRL-7250) -0.604% | outcome (HaCat [1]) | outcome (KB-3-1) | max response (NIH3T3 [2]) 1.54% | outcome (HACAT [4]) | Potency (C33A) | Potency (Es-2) | Potency (HeLa) | Potency (Hek293T) | Potency (JEG-3) | Potency (OV90)

CCCCOC(=O)NS(=O)(=O)c1sc(CC(C)C)cc1-c1ccc(Cn2ccnc2)cc1
inactive: max response (CRL-7250) -0.539% | max response (HaCat [1]) -26.5% | max response (KB-3-1) -13.1% | outcome (NIH3T3 [2]) | Potency (NIH3T3 [3]) | Potency (C33A) | Potency (CAOV3) | Potency (CASKI) | Potency (Es-2) | Potency (HeLa) | Potency (Hek293T) | Potency (JEG-3) | Potency (OV90)

CC[C@@H]1C[C@]1(NC(=O)[C@@H]1C[C@@H]2CN1C(=O)[C@H](C(C)(C)C)NC(=O)OCC(C)(C)CCCCc1cccc3c1CN(C3)C(=O)O2)C(=O)NS(=O)(=O)C1CC1
inactive: max response (CRL-7250) -9.24% | max response (HaCat [1]) -6.71% | max response (KB-3-1) -19.5% | outcome (NIH3T3 [2]) | Potency (NIH3T3 [3]) | Potency (C33A) | Potency (CAOV3) | Potency (CASKI) | Potency (Es-2) | Potency (HeLa) | Potency (Hek293T) | Potency (OV90)

Nc1nc2c(nc(Br)n2[C@@H]2O[C@@H]3COP(=O)(O)O[C@H]3[C@H]2O)c(=O)[nH]1
inactive: max response (CRL-7250) -4.64% | max response (HaCat [1]) -8.41% | outcome (KB-3-1) | outcome (NIH3T3 [2]) | Potency (NIH3T3 [3]) | Potency (C33A) | Potency (CAOV3) | Potency (CASKI) | Potency (Es-2) | Potency (HeLa) | Potency (Hek293T) | Potency (JEG-3) | Potency (OV90)

COc1cc(O)cc(/C=C/c2cccc(O)c2)c1
inactive: max response (CRL-7250) 0.366% | outcome (HaCat [1]) | outcome (KB-3-1) | max response (NIH3T3 [2]) -7.28% | outcome (HACAT [4]) | Potency (C33A) | Potency (CASKI) | Potency (Es-2) | Potency (HeLa) | Potency (Hek293T) | Potency (JEG-3) | Potency (OV90)

CN1CCc2cc3c(cc2C(=O)Cc2cc4c(cc2C1)OCO4)OCO3
inactive: outcome (CRL-7250) | max response (HaCat [1]) -8.11% | outcome (KB-3-1) | outcome (NIH3T3 [2]) | Potency (NIH3T3 [3]) | Potency (C33A) | Potency (CAOV3) | Potency (CASKI) | Potency (Es-2) | Potency (HeLa) | Potency (Hek293T) | Potency (JEG-3) | Potency (OV90)

CN1CC2CN(c3ccc4oc5ccccc5c(=O)c4c3)CC2C1 (stereo not given)
inactive: max response (CRL-7250) -0.983% | outcome (HaCat [1]) | max response (KB-3-1) -11.6% | max response (NIH3T3 [2]) -10.4% | outcome (HACAT [4]) inactive [at 17.4 µM] | Potency (CAOV3) | Potency (Es-2) | Potency (HeLa) | Potency (Hek293T) | Potency (JEG-3)

O=C(NCC1(N2CCN(c3ccccc3)CC2)CCOCC1)c1cccnc1Sc1ccccc1
inactive: outcome (CRL-7250) | max response (HaCat [1]) -2.8% | max response (KB-3-1) 1.24% | outcome (NIH3T3 [2]) | Potency (NIH3T3 [3]) | Potency (C33A) | Potency (CAOV3) | Potency (CASKI) | Potency (Es-2) | Potency (HeLa) | Potency (Hek293T) | Potency (JEG-3) | Potency (OV90)

C=C(C)[C@@H]1CC[C@]2(C(=O)O)CC[C@]3(C(=O)O)[C@H](CCC4[C@@]5(C)CCC(=O)C(C)(C)C5CC[C@]43C)C12 (stereo not given in full)
inactive: max response (CRL-7250) -13.3% | outcome (HaCat [1]) | max response (KB-3-1) 4.42% | max response (NIH3T3 [2]) -2.4% | outcome (HACAT [4]) inactive [at 17.4 µM] | Potency (C33A) | Potency (CASKI) | Potency (Es-2) | Potency (HeLa) | Potency (Hek293T) | Potency (JEG-3) | Potency (OV90)

Nc1c(S(=O)(=O)c2ccccc2)c2nc3ccccc3nc2n1-c1ccc(F)cc1
inactive: max response (CRL-7250) 2.31% | max response (HaCat [1]) -0.67% | max response (KB-3-1) 9.53% | outcome (NIH3T3 [2]) | Potency (NIH3T3 [3]) | Potency (C33A) | Potency (CAOV3) | Potency (CASKI) | Potency (Es-2) | Potency (HeLa) | Potency (Hek293T) | Potency (JEG-3) | Potency (OV90)

CC1(C)Oc2ncnc(N)c2N=C1c1ccc(C23CCC(CC(=O)O)(CC2)CC3)cc1
inactive: max response (CRL-7250) 1.74% | outcome (HaCat [1]) | max response (KB-3-1) -2.56% | max response (NIH3T3 [2]) -15.7% | outcome (HACAT [4]) | Potency (C33A) | Potency (CASKI) | Potency (Es-2) | Potency (HeLa) | Potency (Hek293T) | Potency (JEG-3) | Potency (OV90)

CN[C@H]1CC[C@@H](c2ccc(Cl)c(Cl)c2)c2ccccc21
inactive: max response (KB-3-1) -11.2%
active: Potency (CRL-7250) 3.76 µM | Potency (HaCat [1]) 15 µM | Potency (NIH3T3 [2]) 11.9 µM | Potency (MCC-26) 26.6 µM | Potency (MKL-2) 8.41 µM | Potency (CASKI) 28.2 µM

COC(=O)CC[C@@H](C)C1CCC2C3CCC4C[C@H](OC(C)=O)CCC4(C)C3C[C@H](O)C21C (stereo not given in full)
inactive: max response (CRL-7250) -0.684% | max response (HaCat [1]) -5.91% | max response (KB-3-1) 9.49% | outcome (NIH3T3 [2]) | Potency (NIH3T3 [3]) | Potency (C33A) | Potency (CAOV3) | Potency (CASKI) | Potency (Es-2) | Potency (HeLa) | Potency (Hek293T) | Potency (JEG-3) | Potency (OV90)
